High-throughput results as filed in PubChem.
Hits are enriched below; roughly 3% of the tested compounds scored in any of these assays.
SENP6 inh: SENP6 protease inhibition; inhibition, % at 10 µM; Recombinant SENP6 catalytic domain, aminoluciferin luminescence; Q9GZR1; 330,000 tested, 1.8% active;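 active = inhibition above about 50% at the single tested dose, limit read from the data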
SENP7 block: SENP7 protease inhibition | Q9BQF6 | recombinant SENP7, Z-RLRGG-aminoluciferin luminescence, 40 min | inhibition, % at 5 µM | 330,000 tested, 1.5% active | AID 434973;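 active = inhibition above about 50% at the single test dose, limit read from the data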
Target sequence (Q9BQF6 706-1050 limits assumed): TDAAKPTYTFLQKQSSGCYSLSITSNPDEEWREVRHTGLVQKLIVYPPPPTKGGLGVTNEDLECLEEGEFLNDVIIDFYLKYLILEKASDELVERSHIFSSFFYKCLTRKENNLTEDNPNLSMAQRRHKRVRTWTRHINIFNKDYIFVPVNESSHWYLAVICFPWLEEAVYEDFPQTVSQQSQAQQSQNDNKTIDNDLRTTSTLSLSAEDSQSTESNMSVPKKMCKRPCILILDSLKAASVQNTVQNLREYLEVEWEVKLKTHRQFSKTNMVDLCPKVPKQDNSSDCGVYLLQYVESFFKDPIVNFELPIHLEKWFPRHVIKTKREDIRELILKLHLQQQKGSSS
PPC-1+TRAIL kill: kills PPC-1 cancer cells in the presence of TRAIL; PPC-1 cells + TRAIL, ATPLite viability luminescence; cell killing (% activity), % at 4 µM or 5 µM; 220,000 tested, 0.41% active; AID 1443;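 active = cell killing above 50% in the first pass at 4 µM, then a duplicate retest at 5 µM averaging 50% or more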
TRAIL sens C8: sensitizes caspase-8 expressing cells to TRAIL; inhibition (viability loss, TRAIL sensitization), % at 10 µM; NB7+C8 cells + TRAIL, ATPlite viability luminescence; 360,000 tested, 1% active; AID 624354;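 active = compounds causing at least 50% loss of cell viability in the single-dose screen, relative to plate controls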
SENP8 block-1: SENP8 (human) protease inhibition; Q96LD8; recombinant SENP8, Nedd8 substrate fluorescence; inhibition, % at 20 µM; 360,000 tested, 0.64% active; AID 602440; in the data active = inhibition mostly above about 40%, no sharp cut-off; inactive = mostly below about 27%
SENP8 block-2: inhibitors of human SENP8 protease; Q96LD8; purified SENP8, Z-RLRGG-aminoluciferin cleavage, luminescence; inhibition, % at 10 µM; 330,000 tested, 1.2% active; AID 2540; in the data active = inhibition above about 50%
SENP8 confirm: confirmation of human SENP8 protease inhibitors. shares compounds with SENP7 block. Recombinant SENP8, Z-RLRGG-aminoluciferin luminescence, 60 min. inhibition, % at 12.5 µM. 6,200 tested, 40% active;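 active = mean inhibition across replicates above about 50%, limit read from the data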
SENP6 confirm: confirmation of human SENP6 protease inhibitors; shares compounds with SENP7 block; recombinant SENP6, Z-RLRGG-aminoluciferin luminescence; inhibition, % at 12.5 µM; 6,200 tested, 58% active
SENP7 conf: confirmation of human SENP7 protease inhibitors; shares compounds with SENP7 block; 6,200 tested, 69% active; recombinant SENP7, Z-RLRGG-aminoluciferin luminescence, 40 min; inhibition, % at 12.5 µM; AID 488917
Casp3 SENP sel: selectivity test for SENP inhibitors: human caspase-3 inhibition. shares compounds with SENP7 block. inhibition, % at 12.5 µM. 6,200 tested, 60% active. purified caspase-3, Z-DEVD-aminoluciferin luminescence, 60 min. AID 488918;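 active = mean inhibition above about 50%, limit read from the data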
Target sequence (P42574 28-227 limits assumed): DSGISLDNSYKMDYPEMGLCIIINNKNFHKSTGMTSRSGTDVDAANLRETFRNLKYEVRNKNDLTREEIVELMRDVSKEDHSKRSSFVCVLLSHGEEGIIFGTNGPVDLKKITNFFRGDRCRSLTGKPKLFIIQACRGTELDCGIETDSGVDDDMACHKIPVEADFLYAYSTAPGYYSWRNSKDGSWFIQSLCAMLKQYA
SENP luc ctr: luminescence interference (SENP counter-screen); AID 488919; inhibition, % at 12.5 µM; shares compounds with SENP7 block; Pre-incubated SENP8/Z-RLRGG-aminoluciferin, luciferase luminescence interference; 6,200 tested, 39% active;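 active = mean inhibition above about 50% when retested at one dose, limit read from the data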
Large screens that a line does not name were inactive (follow-up assays come after a bar, where shown).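 The calls were made as follows, unless noted: active = mean inhibition above about 50% in the one-dose retest (limit read from the data); inactive = the rest.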

Oc1cccc(/C=N/N=C/c2cccc(O)c2O)c1O	SENP6 inh 96.2, SENP7 block 93.7, SENP8 block-2 91.7 (no result: PPC-1+TRAIL kill) | SENP8 confirm 93.9 | SENP6 confirm 94.0 | SENP7 conf 100.4 | Casp3 SENP sel 92.4 | SENP luc ctr inactive
COc1ccc(CCNC(=O)CCNS(=O)(=O)c2cccc3nonc23)cc1OC	SENP7 block 80 | SENP8 confirm inactive | SENP6 confirm inactive | SENP7 conf inactive | Casp3 SENP sel inactive | SENP luc ctr inactive
COc1cc(/C=N/NC(=O)c2nonc2C)ccc1O	SENP6 inh 67, SENP7 block 77, SENP8 block-2 82 | SENP8 confirm 89 | SENP6 confirm 89 | SENP7 conf 98 | Casp3 SENP sel 97 | SENP luc ctr 89
O=C(Nc1ccccc1)c1ccc(CSc2ccccn2)cc1	SENP6 inh 97, SENP7 block 98, SENP8 block-2 93 | SENP8 confirm 87 | SENP6 confirm 98 | SENP7 conf 103 | Casp3 SENP sel 96 | SENP luc ctr inactive
Cn1c(N2CCOCC2)c(/C=N/OC(=O)c2ccc(F)cc2)c2ccccc21	none
O=C(Nc1ccc2ccccc2c1)c1ccc(Cl)cc1Cl	SENP6 inh 68, SENP7 block 85, TRAIL sens C8 61, SENP8 block-2 55 | SENP8 confirm inactive | SENP6 confirm 54 | SENP7 conf 50 | Casp3 SENP sel 55 | SENP luc ctr inactive
Cc1cccnc1Nc1nc(-c2ccc(F)cc2)cs1	SENP6 inh 92, SENP7 block 93, SENP8 block-2 89 (no result: PPC-1+TRAIL kill) | SENP8 confirm 89 | SENP6 confirm 93 | SENP7 conf 101 | Casp3 SENP sel 74 | SENP luc ctr 53
COc1cccc(/C=C2\CCC(C3CCCC3)C2=O)c1 (configuration not stated)	SENP6 inh 50.3 (no result: PPC-1+TRAIL kill) | SENP8 confirm inactive | SENP6 confirm inactive | SENP7 conf 66.5 | Casp3 SENP sel inactive | SENP luc ctr inactive
CC(C)Sc1n[nH]c(=O)n1-c1ccccc1	none
N#Cc1c(-n2ccnc2)cccc1-n1ccnc1	none
COC(=O)c1ccc(-n2c(C)cc(C(=O)CCl)c2C)cc1	none
COc1ccc(C(C)C)cc1-c1cncc(NC(C)=O)n1	none (no result: SENP6 inh, SENP7 block, PPC-1+TRAIL kill, SENP8 block-2)
CCOC(=O)N1CCN(C(=O)Nc2cccc3ccccc23)CC1	SENP6 inh 52 | SENP8 confirm inactive | SENP6 confirm inactive | SENP7 conf inactive | Casp3 SENP sel inactive | SENP luc ctr inactive
Nc1cccc2cnccc12	SENP6 inh 90.9, SENP8 block-2 89.3 | SENP8 confirm inactive | SENP6 confirm inactive | SENP7 conf inactive | Casp3 SENP sel inactive | SENP luc ctr inactive
CN1C(=O)/C(=C/c2coc3ccc(O)cc3c2=O)SC1=S	SENP6 inh 78.7, SENP7 block 79.5, SENP8 block-2 56.0 | SENP8 confirm inactive | SENP6 confirm inactive | SENP7 conf inactive | Casp3 SENP sel inactive | SENP luc ctr inactive
Cc1cccc(OCC(=O)Nc2ccc3nc(C)sc3c2)c1	none
O=c1[nH]c(N/N=C/c2ccc(O)cc2)nc2ccccc12	SENP6 inh 75.2, SENP7 block 51.0, SENP8 block-2 60.4 | SENP8 confirm inactive | SENP6 confirm 61.9 | SENP7 conf 86.0 | Casp3 SENP sel 81.2 | SENP luc ctr 71.1
O=C(O)c1cccc(N/N=C/c2ccc(OC(F)(F)F)cc2)c1	SENP6 inh 98.8, SENP8 block-2 97.5 (no result: PPC-1+TRAIL kill) | SENP8 confirm inactive | SENP6 confirm 100.1 | SENP7 conf 102.7 | Casp3 SENP sel 94.1 | SENP luc ctr 98.8
CC(C)(C)C(=O)Cn1ncc(Cl)c(Cl)c1=O	none (no result: SENP6 inh, SENP7 block, SENP8 block-2)
O=C(OCC(=O)c1cccs1)c1ccccc1	SENP7 block 85.9, SENP8 block-2 71.8 | SENP8 confirm 85.1 | SENP6 confirm 85.7 | SENP7 conf 97.1 | Casp3 SENP sel 91.2 | SENP luc ctr 86.0
CN(C)S(=O)(=O)c1ccc2nc(NC(=O)c3cccs3)sc2c1	SENP6 inh 73, SENP7 block 55 | SENP8 confirm 77 | SENP6 confirm 74 | SENP7 conf 90 | Casp3 SENP sel 72 | SENP luc ctr 76
Nc1nc(CN2CCc3ccccc3C2)nc(Nc2ccccc2)n1	none
CN1/C(=C/C=C(C#N)C#N)C(C)(C)c2ccccc21	none
Fc1ccccc1-c1nc(-c2ccncc2)no1	SENP6 inh 85, SENP7 block 84, SENP8 block-2 77 (no result: PPC-1+TRAIL kill) | SENP8 confirm 82 | SENP6 confirm 84 | SENP7 conf 98 | Casp3 SENP sel 90 | SENP luc ctr 72
O=C(c1cc(-c2ccc(Cl)cc2Cl)on1)N1CCOCC1	SENP6 inh 62, TRAIL sens C8 57 | SENP8 confirm inactive | SENP6 confirm inactive | SENP7 conf 85 | Casp3 SENP sel 72 | SENP luc ctr 51
COc1ccc([N+](=O)[O-])cc1NCc1ccccc1	none
Cc1cccc(N=Nc2c(C)c(C#N)c(O)[nH]c2=O)c1	none
Brc1ccc(/C=C/C=N/Nc2nc3ccccc3s2)cc1	none
Cc1cc2c(c(=O)o1)C1(C(=O)N(CC(=O)O)c3ccccc31)C(C#N)=C(N)O2 (configuration not stated)	none
O=C(Nc1cccc(Br)c1)c1cccc(OC(=S)N2CCOCC2)c1	SENP6 inh 56.8, SENP7 block 54.7 (no result: PPC-1+TRAIL kill) | SENP8 confirm inactive | SENP6 confirm inactive | SENP7 conf 74.2 | Casp3 SENP sel inactive | SENP luc ctr 51.1
COc1ccc(C(=O)Nc2cc(OC)nc(OC)n2)cc1	SENP6 inh 87.1, SENP7 block 82.8, SENP8 block-2 73.9 | SENP8 confirm 83.2 | SENP6 confirm 83.1 | SENP7 conf 97.2 | Casp3 SENP sel 92.1 | SENP luc ctr 84.0
O=C(Nc1nccs1)C1CC=CCC1 (configuration not stated)	none (no result: PPC-1+TRAIL kill)
CCOc1ccc(/C=C/C(=O)CCC(=O)O)cc1	SENP6 inh 70, SENP7 block 63 | SENP8 confirm 66 | SENP6 confirm 53 | SENP7 conf 84 | Casp3 SENP sel inactive | SENP luc ctr 72
Cc1cc(C(=O)CCC(=O)N2CCN(c3ccccc3)CC2)c(C)s1	none (no result: PPC-1+TRAIL kill)
COc1ccc(NC(=O)COc2nsnc2N2CCOCC2)c(OC)c1	none (no result: PPC-1+TRAIL kill)
O=C(Cc1ccc(Cl)cc1)c1ccc(O)cc1	SENP6 inh 51 | SENP8 confirm 55 | SENP6 confirm inactive | SENP7 conf 79 | Casp3 SENP sel inactive | SENP luc ctr 63
